IL1B secr inh = inhibitors of inflammasome signaling (IL-1 beta secretion); THP-1 LPS/ATP IL-1B secretion, AlphaLISA, 16 h; active compounds read low; activity change, % at 57.5 µM; 360,000 compounds, 4.7% hits; in the data active = activity change below about -50%; inconclusive = mostly about -30% to -49%
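THP-1 cells pretreated 1 hr with compounds (up to 57.5 uM final), then stimulated with LPS (250 ng/mL final) plus ATP (1.25 mM final); secreted IL-1B measured by AlphaLISA after 16 hr, decreased signal indicating inhibition.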
DT40 TDP1 no CPT = qHTS for Inhibitors of human tyrosyl-DNA phosphodiesterase 1 (TDP1): qHTS in cells in absence of CPT; DT40 Tdp1-/- hTDP1 cells, no CPT, ATP luminescence, 48 h; Potency, µM (titrated, usually from 46.2 µM), without a hit: at the highest dose activity change, negative = growth inhibition, hits mostly inhibitors; 420,000 compounds, 15% hits; note: potency is the fitted concentration of half-maximal effect; nearly all actives have a fitted effect of over 55% in size
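No-CPT arm: Tdp1-/-;hTDP1 DT40 cells (400/well) plus compounds, incubated ≥48 hr at 37 °C. Readout CellTiter-Glo luminescence.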
HT1080 IDH1KD tx = HT-1080 IDH1 knockdown cell toxicity (counter line). HT-1080 IDH1 knockdown viability, ATP luminescence, 48 h. 360,000 compounds, 2% hits. Potency, µM (titrated, usually from 46.1 µM), inactives show at the highest dose activity, negative = toxicity, usual class: cytotoxic. AID 686971;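 note: potency is the fitted concentration of half-maximal effect; 0% = DMSO wells and -100% = cell-free medium wells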
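% activity derives from luminescence (CellTiter-Glo), normalised to DMSO and no-cell wells. HT-1080-IDH1KD cells, 750/well, had 48 h compound exposure at 37 °C.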
DT40 TDP1 CPT = DT40-hTDP1 cell growth loss with CPT; 420,000 compounds, 12% hits; Potency, µM (doses to about 46.2 µM), inactives show top-dose activity change, negative = growth inhibition, hits mostly inhibitors; chicken DT40 Tdp1-/-;hTDP1 cells + 20 nM CPT, ATP luminescence, 48 h; AID 686979; note: potency is the fitted concentration of half-maximal effect; nearly all actives have a fitted effect of over 55% in size
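Chicken DT40 Tdp1-/- cells complemented with human TDP1, 400 cells/well, exposed to compounds plus 20 nM camptothecin for at least 48 h at 37 C; viability read as ATP content by CellTiter-Glo luminescence.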
HT1080NT lethal = kills 2HG-producing HT-1080-NT fibrosarcoma cells | HT-1080-NT fibrosarcoma viability, CellTiter-Glo ATP luminescence, 48 h | Potency, µM (titrated, usually from 46.1 µM), for inactives: at the highest dose activity, negative = less viability, actives largely listed as cytotoxic | 360,000 compounds, 1.6% hits;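 note: NT is the 2HG producing partner of a matched IDH1 knockdown line; potency is the fitted concentration of half-maximal effect; 0% = DMSO-treated cells and -100% = media-only wells without cells; nearly all actives have a fitted effect of over 55% in size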
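HT-1080-NT fibrosarcoma cells (2HG-overproducing), 750 cells/well in RPMI with 5% FBS, dosed after 2 h and incubated 48 h at 37C. CellTiter-Glo luminescence normalized to DMSO and no-cell wells; concentration-response curves fitted and classed.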
uPA generation = inhibitors of cell surface uPA generation; cell surface uPA generation assay, qHTS; Potency, µM (top dose mostly 38.3 µM), without a hit: at the highest dose activity change, negative = inhibition, most hits filed as inhibitors; 330,000 compounds, 0.31% hits; active = well fitted inhibition curve with a large enough effect; inconclusive = small, poorly fitted or top-dose-only effect; inactive = no such curve, though single readings can be large or run the other way; tested in mouse RAW 264.7 cells; note: potency is the fitted concentration of half-maximal effect; nearly all actives have a fitted effect of over 55% in size
Numbers without * were called inactive; ? = inconclusive; nt = no result shown; [ ] = remark or other dose. Most compounds without a hit are left out; they make up all but 19% or so of the library. Unless noted, calls come from the whole dose curve; as a rule, active = well fitted curve in the direction sought with a large enough effect; inconclusive = small, poorly fitted or top-dose-only effect, or another doubt; inactive = no such curve, though single readings can be large; an effect the other way counts as inactive or inconclusive. Unless noted, % is set by controls: 0 for no effect and ±100 for the full control effect.

SMILES | IL1B secr inh | DT40 TDP1 no CPT | HT1080 IDH1KD tx | DT40 TDP1 CPT | HT1080NT lethal | uPA generation
Cc1cc(=O)n(Nc2ccccc2)c(O)c1C#N | 32 | 3% | -14% | 13% | -1% | nt
COC(=O)C1=C(C(=O)OC)[C@@H]2N(C)c3ccc(OC)cc3[C@@]23C[C@@H](C(=O)OC)N(C(=O)COCc2ccccc2)C3=N1 | 41 | -7% | 12% | ? | 10% | 8%
CCCCn1nnnc1C1(C)CCC(=O)N1Cc1ccc(OC)cc1 (configuration not stated) | 40 | -12% | 12% | -11% | 18% | nt
Cc1ccc(-c2cc(O)cc3sc(=O)oc23)cc1C | -1 | 21µM* | -2% | ? | ? | 2%
Cc1ccc(-c2nc3ccccn3c2Nc2ccccc2C)o1 | nt | 16µM* | -4% | ? | -12% | nt
CCCCOc1ccc(S(=O)(=O)NC(=O)C2(C)CCN2C(=O)Cc2cccs2)cc1 (configuration not stated) | 0 | -6% | 0% | -13% | 15% | nt
COCCn1c(=O)c(-c2ccc(Cl)cc2)nc2cnc(OCc3ccccc3)nc21 | nt | 22% | nt | 17% | nt | nt
O=C(Nc1ccc2c(c1)CCC2)c1ccccc1 | -2 | 16µM* | -10% | ? | -6% | ?
O=C(CCN1CCCCC1)c1cccc(Cl)c1 | 1 | ? | -6% | 21µM* | -2% | -5%
COc1ccc(N2CCc3c(C)nc4c(OC)cccc4c32)cc1 | -96* | 2.9µM* | 3.3µM* | 4.6µM* | 3.7µM* | -18%
Cc1cccn2c(=O)cc(CSc3nnc(NC(=O)COc4ccc(F)cc4)s3)nc12 | nt | -6% | nt | 5% | nt | nt
O=C(CSc1nc2ccccc2nc1SCC(=O)N1CCCCC1)N1CCCCC1 | -59* | ? | -26% | 16µM* | ? | -2%
CC1=C(CC/C(C)=N/NC(N)=S)C(C)(C)CCC1 | -3 | 3.2µM* | 8.9µM* | 4µM* | 6.3µM* | nt
Cc1c(C(=O)NCCc2ccccc2)oc2ccc(S(=O)(=O)N3CCC4(CC3)OCCO4)cc12 | ? | ? | -38% | ? | -1% | -10%
CCOC(=O)C1(C(F)(F)F)N=C(c2cccnc2)OC(N2CCCCC2)=N1 (configuration not stated) | -4 | ? | 5% | ? | 13% | 2%
CN1/C(=C/c2cccc[n+]2CCO)Sc2ccccc21 | -1 | ? | -4% | ? | -2% | 1%
COc1ccc(Cl)cc1C(=O)NCCS(=O)(=O)N1CCN(c2ccccc2F)CC1 | -14 | ? | -3% | ? | -10% | 4%
COc1ccc(C2=C/C(=C\c3ccccc3OC(C)=O)C(=O)O2)cc1 | -3 | 15µM* | -1% | 21µM* | 3% | 38%
COc1ccc(C)cc1CN(C)c1ccc(S(=O)(=O)N2CCN(C)CC2)cn1 | -6 | ? | -14% | ? | -14% | -3%
COc1ccc(N(C(=O)Cc2cccs2)C(C(=O)NC2CCCC2)c2ccncc2)cc1 (configuration not stated) | -4 | ? | -1% | ? | 5% | -3%
NC1=NCC2c3ccccc3Cc3ccccc3N12 (configuration not stated) | nt | 24µM* | nt | ? | nt | nt
COc1cccc(CNc2ccccc2O)c1OCc1ccccc1F | -92* | ? | -19% | 23µM* | -18% | -3%
O=C(CNc1cccc(S(=O)(=O)N2CCOCC2)c1)Nc1ccc(C(F)(F)F)cc1 | ? | 16µM* | -23% | ? | -8% | -4%
CCOC(=O)C(C)(C)N(Cc1ccccc1C)S(=O)(=O)c1ccc(Cl)c([N+](=O)[O-])c1 | -97* | 12µM* | ? | ? | ? | -12%
CCN1CCCC1CNCc1cccc(OC)c1OCc1ccccc1F (configuration not stated) | -6 | -7% | -8% | -19% | -1% | -3%
SMILES | IL1B secr inh | DT40 TDP1 no CPT | HT1080 IDH1KD tx | DT40 TDP1 CPT | HT1080NT lethal | uPA generation
COc1cccc(CN(C)C(=O)c2cccc(S(=O)(=O)N3CCN(c4ccccc4)CC3)c2)c1OC | -3 | 8.2µM* | -10% | 18µM* | -1% | ?
CCOc1ccc(NCc2cccn2-c2nnc(N3CCC(C(=O)NCCCN4CCCCC4CC)CC3)s2)cc1 (configuration not stated) | -69* | ? | -19% | ? | -24% | ?
CC(=O)c1ccc(OCC(=O)N2CCCCC2)cc1 | nt | 5% | nt | 3% | nt | nt
CN1CCN(c2ncnc3c2ncn3[C@H]2CN(Cc3ccco3)C[C@@H](CO)O2)CC1 | 13 | -6% | 19% | 2% | 7% | nt
COc1ccc2cccc(N3CCN(CCNC(=O)c4ccc(F)cc4)CC3)c2c1 | nt | 21µM* | nt | 19µM* | nt | nt
Cc1cc(C)c2cc(C)c3nnc(SCC(=O)NCc4ccc5c(c4)OCO5)n3c2c1 | -59* | ? | -3% | ? | -2% | nt
c1ccc(-c2csc3ncnc(N4CCOCC4)c23)cc1 | 36 | ? | -8% | -12% | -25% | 1%
CCOC(=O)c1ccc(-n2cnc(-c3ccc([N+](=O)[O-])cc3)c2)cc1 | ? | ? | 0% | ? | 17% | nt
COc1cc(/C=C/C(=O)N(Cc2ccccc2)c2ccccn2)cc(OC)c1OC | 0 | 29µM* | 1% | ? | -4% | -1%
COc1ccc(NC(=O)C2=C(C)C(=O)OC23CCC(C)CC3)cc1Cl (configuration not stated) | 11 | ? | -20% | ? | -1% | 4%
COc1ccc(CNC(=O)CCC(=O)c2ccc(C)cc2)cc1OC | 11 | 12% | 12% | -10% | -1% | 0%
CCOc1ccc(N(CC(=O)NC2CCCC2)C(=O)CSc2nnc(COc3ccccc3)o2)cc1 | -55* | 21µM* | -6%[9.24 µM] | 21µM* | -17% | -8%
CN(C)c1ccc(C2C3=C(CCCC3=O)OC3=C2C(=O)CCC3)cc1 | 7 | -2% | 2% | -15% | 0% | 6%
CCOC(=O)c1ccc(N2C(=O)c3n[nH]c(-c4ccco4)c3C2c2ccc(C(=O)OC)cc2)cc1 (configuration not stated) | nt | 15µM* | nt | 26µM* | nt | nt
COc1ccc(CC(=O)NCCc2csc3nc(-c4ccccc4F)nn23)cc1 | nt | -20% | nt | ? | nt | nt
COc1ccc(C#Cc2cccc(-c3nc(C(=O)N4CCN(C)CC4)cc4c3[C@H](CCO)N(S(=O)C(C)(C)C)C4)c2)cc1OC (some centres not stated) | -19 | -21% | -1% | -29% | 28% | nt

Compound activity: PubChem BioAssay, National Center for Advancing Translational Sciences (NCATS)
